Laboratory results reported in PubChem BioAssay AID1347416 (National Center for Advancing Translational Sciences (NCATS), 2020).
Among all 4,100 compounds or so, about 1,600 (39%) were called active. Inconclusive results (about 25%) are left out. This is one part of the list. A number with no mark means an inactive call. The call rests on the fitted dose curve; in most records, active means well fitted inhibition curve with a large enough effect; inconclusive means small, poorly fitted or top-dose-only effect; inactive means no such curve, though single readings can be large or run the other way.

Test: qHTS Validation assay for Inhibitors of Plasmodium falciparum Dd2 growth in vitro; further: nearly all actives have a fitted effect of over 70% in size
Conditions: P. falciparum Dd2 in RBCs, SYBR Green growth, 72 h; series mostly up to 28.7 µM; activity change, negative = inhibition: at the top concentration
In short: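 P. falciparum Dd2-infected red blood cells (2.5% hematocrit, 0.3% parasitemia) grown 72 h at 37 °C under 5% O2 with compounds in a titration, 29 uM to 0.5 nM final. Growth read as SYBR Green-1 fluorescence after ~16 h lysis; artesunate 300 nM as positive control.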
On the % scale 0 is the no-effect control and ±100 the full control effect; potency means the concentration at half of the fitted maximal effect.

Compound | activity change, negative = inhibition | Potency
Oc1ccc(-c2n[nH]c(=S)n2-c2ccc3c(c2)OCCO3)c(O)c1 | – | 2.66 µM (active)
CCOC(=O)c1cnc(-n2nc(C)cc2C)nc1NNc1nc(-c2ccccc2)cc(-c2ccccc2)n1 | – | 2.11 µM (active)
COc1cc2nc(NCCC(C)C)n3nc(-c4ccccc4)nc3c2cc1OC | – | 0.422 µM (active)
Cc1ccc(Oc2c(CCC(=O)NC(C)C)c(C)nn2-c2ccccc2)cc1 | -18.5% | –
CCc1cccc(-n2c(=O)c3cccnc3n2CC(=O)Nc2ccc(F)c(C)c2)c1 | – | 2.66 µM (active)
CC(=O)c1c(C)[nH]c(C(=O)COc2ccc3ccc(=O)oc3c2)c1C | -18% | –
CC(Sc1nc2ccccc2c(=O)n1C)C(=O)N(C)C1CCCCC1 (stereo not given) | – | 5.31 µM (active)
COc1ccc(C(=O)N[C@@H]2CCC[C@@H]2C(=O)NCc2ccc(C)o2)cn1 | -6.41% | –
COc1cccc(C(=O)N2CCC(N3C[C@H](O)C[C@H]3C(=O)N3CCc4ccccc4C3)CC2)c1 | – | 8.41 µM (active)
CN(C)c1cc[n+](CC(=O)c2ccc(Br)cc2)cc1 | – | 7.5 µM (active)
CCOc1ccccc1Nc1nc2ccccc2nc1NS(=O)(=O)c1ccc(Cl)cc1 | -48.2% | –
Cc1ccc(NC(=O)Cn2c(-c3ccccc3)nc(C)c(CCO)c2=O)cc1Cl | – | 10.6 µM (active)
Cc1cc(=O)n(CC(=O)Nc2ccc(C)c(F)c2)c(N2CCc3ccccc3C2)n1 | -8.95% | –
CCN(CC)c1ccc2oc(=O)c(C)nc2c1 | – | 6.68 µM (active)
CC(C)c1ccc(CN2CCc3ncc(C(=O)NCCN4CCNC4=O)n3CC2)cc1 | 21.5% [at 43.1 µM] | –
COc1cc(Nc2ncncc2-c2nc(-c3ccccc3)no2)cc(OC)c1OC | -9.59% | –
CCc1ccc(CN(C(=O)c2cc3ccccc3oc2=O)C2CCS(=O)(=O)C2)cc1 (stereo not given) | 4.23% | –
Cc1ccc(S(=O)(=O)N2CCC(C(=O)NC3CCCC3)CC2)cc1Cl | -26.1% | –
NS(=O)(=O)c1ccc(CCNC(=O)c2ccc3nc(CCc4ccccc4)oc3c2)cc1 | 7.99% | –
Cc1ccc(Oc2c(C(F)(F)F)oc3c(CN4CCC(C)CC4)c(O)ccc3c2=O)cc1 | – | 1.68 µM (active)
O=C(N/N=C(\CC(=O)c1cccs1)C(F)(F)F)c1ccncc1 | 13% | –
COC(=O)c1ccccc1NC(=O)Cn1c(=O)n(CCCC(=O)NCc2ccccc2Cl)c(=O)c2ccccc21 | -14.9% | –
COc1ccccc1C(=O)N1CCC2(CC1)OC(=O)N(CCOc1ccccc1)C2(C)c1cccnc1 (stereo not given) | – | 9.44 µM (active)

Compound | activity change, negative = inhibition | Potency
CC(C)CNC(=O)CN1CN(c2ccccc2)C2(CCN(C(=O)NC3CCCCC3)CC2)C1=O | – | 15 µM (active)
CCN(C(=O)c1cc2cc(Br)cc(OC)c2oc1=O)c1ccccc1 | 4.88% | –
COc1ccc(CN2CCC3(CC2)CC(O)CCO3)c(OC)c1 (stereo not given) | -4% | –
COc1cc(C(=O)Nc2ccccc2OCc2cc(=O)n3cc(C)sc3n2)cc(OC)c1OC | 29.8% | –
COc1ccc(CCNC(=O)Cn2c(-c3cccs3)cc3cc(F)ccc32)cc1OC | – | 4.73 µM (active)
Cc1noc([C@@H]2CN(C3CCSCC3)C[C@H]2CO)n1 | 16.2% | –
CN(C)c1nc2c(c(=O)[nH]1)CCN(Cc1ccccc1Br)CC2 | – | 9.44 µM (active)
Cc1nn2c(c1-c1ccccc1Oc1ccccc1)N(Cc1cccc(O)c1)CCC2 | – | 10.9 µM (active)
COc1ccc(S(=O)(=O)Nc2ccc(C)n(CC(=O)Nc3ccccc3)c2=O)cc1 | – | 2.66 µM (active)
O=C(c1ccccc1Cl)N1CCc2nc(-c3ccccc3)nc(-c3ccc(Cl)cc3)c2C1 | 5.28% | –
O=C(Nc1nccs1)C1c2ccccc2C(=O)N(C2CCCC2)C12CCCC2 (stereo not given) | – | 4.22 µM (active)
CN(C)C[C@@H]1CN(C)C[C@H]1NS(=O)(=O)c1ccc(Br)cc1 | – | 13.3 µM (active)
O=C(c1ccc2c(c1)N(Cc1ccc(Cl)cc1)C(=O)c1ccccc1S2(=O)=O)N1CCCC1 | -8.99% | –
O=C(NCc1ccccn1)C1c2ccccc2C(=O)N(C2CCCC2)C12CCCCC2 (stereo not given) | -27.1% | –
Cc1cccc(CNC(=O)Cn2nc(C)c3nn(-c4ccc(Cl)cc4)c(C)c3c2=O)c1 | 33.4% | –
COc1ccc(Cl)cc1C(=O)NCc1nnc2c(-c3nc(C(C)C)no3)cccn12 | 7.64% | –
CCOc1ccc(NC2=C(OC)C(=O)c3ccccc3C2=O)cc1 | – | 0.376 µM (active)
CCOc1ccc2ncc3c(-c4ccccc4)nn(CC(=O)Nc4cccc(F)c4)c3c2c1 | 67.4% | –
COc1ccc(C)cc1NC(=O)N1CCCC2(C1)Nc1cccnc1NC2=NC1CCCC1 (stereo not given) | – | 6.68 µM (active)
Cc1ccc(S(=O)(=O)Nc2cc(C)cn(Cc3ccc(F)cc3)c2=O)cc1 | -2.09% | –
CC1CCN(Cc2c(O)ccc3c(=O)c(Oc4ccccc4Cl)c(C(F)(F)F)oc23)CC1 | – | 1.33 µM (active)
Cc1nc(NCc2ccccc2)[nH]c(=O)c1CCC(C)C | -0.527% | –
CC[C@@H](NC(C)=O)C(=O)N1CCOc2c(cc(-c3cccs3)cc2OC)C1 | 59.3% | –

Compound | activity change, negative = inhibition | Potency
Oc1ccc(Nc2ccnc3cc(Cl)ccc23)cc1 | – | 1.68 µM (active)
CC1(c2ccccc2)N(Cc2cccnc2)C(=O)OC12CCN(Cc1ccccc1)CC2 (stereo not given) | – | 17.2 µM (active)
COc1ccc2[nH]c(C)c(CCN(Cc3cccs3)C(=S)Nc3ccccc3)c2c1 | – | 2.66 µM (active)
COc1ccc(CN2C(=O)C(C)N(C(=O)c3c(F)cccc3F)c3ccccc32)cc1 (stereo not given) | – | 7.5 µM (active)
Oc1c(C(Nc2nccs2)c2ccc(C(F)(F)F)cc2)ccc2cccnc12 (stereo not given) | – | 5.31 µM (active)
NC(=O)c1ccccc1OCC(=O)N1CC(CNC(=O)Nc2ccccc2)C2(C1)CN(c1ccccc1)C2 (stereo not given) | -14.4% | –
Cc1ccc(NC(=O)CCS(=O)(=O)c2ccc(Br)cc2)c(C)c1 | 40% | –
O=C(Cn1c(=O)c2cccn2c2cccnc21)NCc1ccccc1F | 21.9% | –
COc1cccc(NC(=O)c2cccc3c(=O)c4c([nH]c23)CCCC4)c1 | – | 2.99 µM (active)
COc1ccc(C(=O)Nc2cccc(-c3nnc4n3CCCC4)c2)cc1F | -19% | –
COc1ccc(-n2nc(C)c([C@@H]3C=C[C@@H](NCc4ccc(F)cc4)C3)c2C)cc1 | – | 1.37 µM (active)
CCOc1ccc(-n2c(SCC(N)=O)nc3sc4c(c3c2=O)CCN(C)C4)cc1 | – | 15 µM (active)
CC(C)CN1C(=O)c2cccn2CC1CNC(=O)c1ccccc1 (stereo not given) | 11.3% | –
CCC(C(=O)NCCn1ccn2nc(-c3ccc(OC)cc3)cc2c1=O)c1ccccc1 (stereo not given) | – | 15 µM (active)
COc1ccc(-n2nc(C(=O)NCC(=O)N3CCN(c4ccccc4OC)CC3)c3ccccc3c2=O)cc1OC | – | 6.68 µM (active)
COc1cc(OC)c(NC(=O)Cn2c(C)cc3nc4n(c(=O)c32)CCCCC4)cc1Cl | -29.8% | –
CCN1CCN(Cc2ccc(NC(=O)c3cc(NC(=O)C(=O)c4c[nH]c5ccccc45)cc(OC)c3)cc2C(F)(F)F)CC1 | – | 0.668 µM (active)
CCn1c2c(c(=N)c3c1CCC3)CCCC2 | – | 13.3 µM (active)
N#C/C(=C\c1ccc(Cl)cc1)c1nc(-c2cc3ccccc3oc2=O)cs1 | 31.2% | –
CCC(C)NC(=O)N1CC(c2nc(CCOCC3CCOCC3)no2)C1 (stereo not given) | 22.5% | –
Cc1ccccc1Nc1nc(-c2cccnc2)cs1 | – | 9.44 µM (active)
O=C(Cc1ccc(O)cc1)N1CC(CNc2ccccc2)C2(C1)CN(c1ccccc1)C2 (stereo not given) | – | 0.243 µM (active)
COc1ccc2c(c1)OC(C)(C)C(c1ccccc1)C2c1ccc(OCCN2CCCC2)cc1 (stereo not given) | – | 6.68 µM (active)

Compound | activity change, negative = inhibition | Potency
CCOC(=O)c1c(CN(C)C)oc2cc(CN(C)C)c(O)c(CSc3ccccc3)c12 | – | 0.596 µM (active)
CC(C)CCNC(=O)c1cnc2c(c1)N(C(=O)Cc1cn(C)c3ccccc13)CCC2 | -13% [at 43.1 µM] | –
COc1ccc(-c2cc3c(=O)n(CCNC(=O)c4cc(OC)cc(OC)c4)ccn3n2)cc1 | 18.8% | –
COc1ccccc1NC(=O)Cn1cccc1-c1nc(-c2ccc(F)cc2)no1 | -5.56% | –
c1ccc(COc2cncc(-c3cccnc3)c2)cc1 | 1.56% | –
CC1=C(C(=O)Nc2ccc(C)cc2C)C(c2ccc([N+](=O)[O-])cc2)n2ncc(C(=O)Nc3ccc(F)cc3)c2N1 (stereo not given) | – | 2.99 µM (active)
Fc1cccc(CN2CCC(N3CC(OCC4CC4)C34CCCCC4)CC2)c1 (stereo not given) | – | 4.22 µM (active)
O=C(COc1ccc(F)cc1)N1CCC(c2noc(-c3ccncc3)n2)C1 (stereo not given) | -28.6% | –
O=c1c2cc3c(nc2ncn1Cc1ccccc1F)CCCC3 | 0% | –
Cn1nc(-c2nncn2CC2CC2)c2c1CCN(C(=O)c1nn(C)c3ccccc13)C2 | -12% | –
CCOC(=O)c1c(C)[nH]c(C)c1S(=O)(=O)N1CCCC(C(=O)N2CCN(c3cc(C)ccc3C)CC2)C1 (stereo not given) | -90.8% | –
O=C(c1ccc2c(Cl)c3c(nc2c1)CCCC3)N1CCN(c2cccc(C(F)(F)F)c2)CC1 | 10.1% | –
COc1ccc(Nc2cnc3ccc(-c4ccc(OC)c(OC)c4)nn23)cc1 | – | 1.72 µM (active)
NC1CCCCN(C(=O)CCc2n[nH]c3c2CCCC3)C1 (stereo not given) | 55.9% | –
NC1CC(c2cc(N3CCCN(C(=O)c4ccoc4)CC3)ncn2)C1 (stereo not given) | 45.1% | –
Cc1ccc(C)c(CN2C(=O)c3ccccc3S(=O)(=O)c3ccc(C(=O)N4CCCCCC4)cc32)c1 | -26.1% | –
COc1ccc(C(=O)Nc2ccc(OCc3cc(=O)n4ccccc4n3)cc2)cc1 | 13.9% | –
COc1cc(NC(=O)Cn2c(=O)n(CC3CCC(C(=O)NCCc4ccccc4)CC3)c(=O)c3ccccc32)cc(OC)c1 (stereo not given) | – | 5.96 µM (active)
Cc1c(CN2CCN(CC(C)(C)C)C(CCO)C2)[nH]c2ccccc12 (stereo not given) | – | 9.44 µM (active)
O=c1cc(-c2ccccc2)[nH]c2ccc(F)cc12 | – | 5.96 µM (active)
Cc1ccc(C(=O)N/N=C/c2ccc([N+](=O)[O-])s2)cc1 | – | 5.96 µM (active)
